Measured values: PubChem BioAssay (NCATS)
Inconclusive results are not listed. The source made the active and inactive calls. Unless noted, calls follow the shape of the dose curve; as a rule, active = well fitted curve in the direction sought with a large enough effect; inconclusive = small, poorly fitted or top-dose-only effect, or another doubt; inactive = no such curve, though single readings can be large; an effect the other way counts as inactive or inconclusive.

Experiments:
[1] = biological target: Lysosomal acid glucosylceramidase (Homo sapiens) (UniProt P04062); test: Glucocerebrosidase-p2 (AID 348; in the data active = potency below about 10 µM; also: potency is read from the fitted curve at half-maximal effect); details: purified GBA, blue fluorogenic substrate, 40 min
How it was run: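 Normal human glucocerebrosidase (0.2 nM) with blue fluorogenic substrate (80 uM final) in citrate/phosphate pH 5.9 with 10mM sodium taurocholate, 0.01% tween-20; 40 min RT, NaOH/glycine stop; fluorescence Ex 365/Em 440; AC50 from a titration from 0.6 nM upwards.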

[2] = biological target: Cytochrome P450 1A2 (Homo sapiens) (UniProt P05177); test: p450-cyp1a2 (AID 410; calls by dose curve; also: potency is read from the fitted curve at half-maximal effect); details: recombinant CYP1A2, luciferin-ME demethylation, luminescence; series mostly up to 57 µM
How it was run: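 Read-out is luminescence from luciferin produced by CYP1A2 demethylation of Luciferin-ME (100uM, at Km). Detection reagent stopped the 60 min NADPH-dependent reaction; signals were normalized to 57 uM furafylline.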

[3] = NFAT Signaling Pathway (AID 444; active = well fitted curve in either direction with a large enough effect, not every such curve was filed as active;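 also: carbachol stimulus at about its EC50 of 1 µM final; % is scaled to controls: 0 for no effect and ±100 for the full control effect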); details: Jurkat NFAT-bla M1, carbachol, beta-lactamase ratio, 5 h; at 7.69 µM (top of the series) unless noted
How it was run: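 Jurkat cells with NFAT-driven β-lactamase reporter and co-expressed M1 receptor, stimulated with carbachol (final 1 uM, ~EC50), compound titration, 5 h at 37 °C. CCF4 loaded 1 h at RT; 460/530 nm ratio gave %activity and AC50.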

[4] = Stat Signaling Pathway (AID 446; active = well fitted curve in either direction with a large enough effect, not every such curve was filed as active;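 also: ME-180 cervical cancer cells given 40 pM IL-6 alongside compound; SIE-controlled beta-lactamase reporter measured as 460/530 nm FRET emission ratio; % is scaled to controls: 0 for no effect and ±100 for the full control effect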); details: ME-180 SIE beta-lactamase reporter, IL-6 stimulated, 5 h; series mostly up to 7.69 µM
How it was run: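 Compound effects on IL-6-induced STAT reporter activity were measured in ME-180 cells. After overnight culture, cells were co-treated with 40 pM IL-6 for 5 hrs before beta-lactamase substrate loading at room temperature.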

[5] = biological target: Glucocorticoid receptor (Homo sapiens) (UniProt P04150); test: GR-GFP Redistribution (AID 450;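 active = compounds whose dose series gives a full or clear partial fitted curve of increased nuclear translocation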; also: potency is read from the fitted curve at half-maximal effect); details: U2OS GR-GFP nuclear translocation, laser cytometry, 2 h
[6] = biological target: Mitogen-activated protein kinase 10 (Mus musculus) (UniProt Q61831); test: JNK3 AlphaScreen Assay (AID 530; active = well fitted curve in either direction with a large enough effect, not every such curve was filed as active;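 also: kinase came from lysate of stimulated human HepG2 cells; signal reports phosphorylation of biotinylated GST-cJun 1-79 at Ser73 with 10 µM ATP; % is scaled to controls: 0 for no effect and ±100 for the full control effect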); details: JNK3 lysate, c-Jun phosphorylation; series mostly up to 57.1 µM
How it was run: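 HepG2 lysate (IL-1b/TNFa pre-activated) + biotin-GST-cJun 1-79 + anti-pSer73 cJun; cpd titration, 15 min RT; ATP 10 uM start; Tris pH 7.6, MgCl2, DTT, vanadate; beads in EDTA buffer; AlphaScreen.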

[7] = biological target: 3',5'-cyclic-AMP phosphodiesterase 4B (Homo sapiens) (UniProt Q07343); test: qHTS Assay for Inhibitors of PDE-IV (AID 607; active = well fitted activation curve with a large enough effect in the main read-out, with a control signal flat, not every such curve was filed as active; also: % of control where 0% means no effect); details: HEK293 ACTOne CNG channel cells, membrane potential fluorescence; series mostly up to 22.9 µM
How it was run: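 ACTOne HEK293 cells carry a modified cAMP-gated CNG channel and express endogenous PDE4; plated 1000 cells/well, compounds up to 22.9 uM final. Membrane-potential dye fluorescence (ex 535/em 590) was read; parental cells received 10 uM forskolin + 100 uM RO 20-1724.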

[8] = biological target: Cytochrome P450 3A4 (Homo sapiens) (UniProt P08684); test: qHTS Assay for Activators of Cytochrome P450 3A4 (AID 885); details: recombinant CYP3A4, Luciferin-PPXE luminescence, 60 min; series mostly up to 57.1 µM; also: nearly all actives have a fitted effect of over 65% in size
How it was run: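 CYP3A4 activity: Luciferin-PPXE O-dealkylation, 25uM substrate, 200mM KPO4, RT throughout. Read-out is luciferase luminescence; higher values reflect activation.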

[9] = qHTS Assay for Identification of Small Molecule Agonists for Hypoxia Response Element Signaling Pathway (AID 914; active = well fitted activation curve with a large enough effect in the signal ratio, with a control signal flat, not every such curve was filed as active; the % refers to the signal ratio; also: % of control where 0% means no effect); details: ME-180 HRE-bla reporter, beta-lactamase ratio, CoCl2, 17 h; activation: hits give high values
How it was run: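 Read-out: CCF4 FRET ratio of 460nm to 530nm emission (excitation 405nm) after 2.5 hours at room temperature, taken from HRE-bla ME-180 cells that had been exposed to compound and EC50 CoCl2 for 17 hours.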

[10] = biological target: Dual specificity protein kinase CLK4 (Homo sapiens) (UniProt Q9HAZ1); test: qHTS Assay for Inhibitors of CDC-like Kinase 4 (ADP-FP Assay) (AID 1795); details: Transcreener ADP fluorescence polarization; series mostly up to 50 µM; also: nearly all actives have a fitted effect of over 60% in size; also: potency is read from the fitted curve at half-maximal effect
How it was run: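 Clk4 6.25 nM; RS peptide 100 uM; ATP 1 uM; 25 mM Tris pH 7.5, 10 mM MgCl2; 1 h reaction. ADP detected via antibody/orange tracer FP displacement; TG003 positive control.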

[11] = biological target: Ubiquitin carboxyl-terminal hydrolase 1 (Homo sapiens) (UniProt O94782); test: Inhibitors of USP1/UAF1: Pilot qHTS (AID 504865); details: purified USP1/UAF1, Ub-rhodamine cleavage fluorescence; series mostly up to 54.9 µM;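 also: rhodamine fluorescence freed from ubiquitin-rhodamine substrate followed over time; top concentration of the series differs between compounds; % is scaled to controls: 0 for no effect and ±100 for the full control effect; nearly all actives have a fitted effect of over 35% in size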
How it was run: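 In 50mM HEPES pH 7.8 containing 0.5mM EDTA, 1mM TCEP, 0.1 mg/ml BSA and 0.01% Tween-20, 1nM USP1/UAF1 is exposed to compound for 15 min, then Ub-Rho (150nM final) is added and fluorescence is read over time.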

[12] = HepG2 viability counterscreen (readout 2: ATP content) against the NCATS DSHEA and TCM libraries (AID 1794840); details: ATP content luminescence; series mostly up to 27.3 µM; also: 0% is about no effect
How it was run: (§1)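 Same wells read twice: first fluorescence from cleaved GF-AFC substrate (25 uM final, 30 min, 37C) for live-cell protease, then CellTiter-Glo luminescence after 30 min at room temperature for ATP. HepG2 cells were exposed ~24 h to substances.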

[13] = HepG2 viability counterscreen (readout 1: protease activity) against the NCATS DSHEA and TCM libraries (AID 1794841); details: qHTS concentration series; series mostly up to 27.3 µM;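 also: cells exposed to compounds for about 24 h before the protease read; 0% is about no effect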
How it was run: as §1

[14] = biological target: Cytochrome P450 3A4 (Homo sapiens) (UniProt P08684); test: qHTS for inhibitors of CYP3A4 against the NCATS DSHEA and TCM libraries (AID 1919971); details: recombinant CYP3A4 enzyme activity, luminescence qHTS; series mostly up to 34.1 µM;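 also: % is scaled to controls: 0 for no effect and ±100 for the full control effect; inhibition lowers luminescence from luciferin made by CYP3A4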
How it was run: (§2)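 Isoform-specific enzyme and substrate levels; enzyme-free wells as background. Reaction: 1x NADPH regenerating system, 30-45 min, room temperature, shielded from light; luminescent detection reagent added, 30 min.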

[15] = biological target: Cytochrome P450 2D6 (Homo sapiens) (UniProt P10635); test: qHTS for inhibitors of CYP2D6 against the NCATS DSHEA and TCM libraries (AID 1919972); details: CYP2D6 enzymatic inhibition, luminescence qHTS; series mostly up to 34.1 µM; also: % is scaled to controls: 0 for no effect and ±100 for the full control effect
How it was run: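 qHTS, concentration–response format with most substances from 19.5 nM. CYP2D6 + pro-luciferin substrate, 15 min with compound, then 1x NADPH regen, 30–45 min RT dark. Glo detection 30 min, luminescence. Quinidine control.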

[16] = biological target: Cytochrome P450 2C9 (Homo sapiens) (UniProt P11712); test: qHTS for inhibitors of CYP2C9 against the NCATS DSHEA and TCM libraries (AID 1919973); details: recombinant CYP2C9 enzyme activity, luminescence; series mostly up to 34.1 µM
How it was run: as §2

[17] = biological target: Cytochrome P450 2C19 (Homo sapiens) (UniProt P33261); test: qHTS for inhibitors of CYP2C19 against the NCATS DSHEA and TCM libraries (AID 1919974); details: CYP2C19 enzyme inhibition, luminescence qHTS; series mostly up to 34.1 µM
How it was run: as §2

[18] = KB-3-1 P-gp reporter qHTS against the NCATS DSHEA and TCM libraries (AID 1919975); details: KB-3-1 parental cells, CellTiter-Glo luminescence viability, 72 h; series mostly up to 26.1 µM; also: 0% is about no effect
How it was run: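 KB-3-1 parental line, 1536-well qHTS: cells seeded, ~4 h attachment, pintool compound addition, ~72 h at 37C, then CellTiter-Glo, 30 min RT, luminescence. Concentration-response format.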

[19] = biological target: Cytochrome P450 1A2 (Homo sapiens) (UniProt P05177); test: qHTS for inhibitors of CYPIA2 against the NCATS DSHEA and TCM libraries (AID 1919976); details: recombinant CYP1A2 enzyme activity, luminescence; series mostly up to 37 µM
How it was run: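 Furafylline served as the plate control. Compounds met CYP1A2 and pro-luciferin substrate 15 min before NADPH regeneration solution (1x) was added; after 30-45 min at RT, P450-Glo reagent was added for 30 min and luminescence was measured.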

[20] = qHTS Counterscreen for compound interference against the NCATS DSHEA and TCM libraries (AID 1919978); details: firefly luciferase detection reagent interference, luminescence;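 also: compounds preincubated with 1 µM D-luciferin or buffer before detection reagent; % of control where 0% means no effect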
How it was run: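 Compounds, titrated from 19.5 nM to 39.8 uM final, were pinned onto 1 uM D-luciferin or plain 100 mM potassium phosphate. After 15 min at room temperature, luciferin detection reagent was added for 30 min before the luminescence read.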

[21] = Dual reporter qHTS for agonist of Pregnane X Receptor (hPXR) against the NCATS DSHEA and TCM libraries: Fluorescence readout (AID 1920058); details: PXR dual reporter cells; series mostly up to 40 µM; also: 0% is about no effect
How it was run: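 In this qHTS counter-read, reporter-bearing HepG2 cells in charcoal-stripped serum received substances for approximately 24 h before viability was assessed fluorometrically with CellTiter-Fluor.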

[22] = biological target: Nuclear receptor subfamily 1 group I member 2 (Homo sapiens) (UniProt O75469); test: Dual reporter qHTS for antagonist of Pregnane X Receptor (hPXR) against the NCATS DSHEA and TCM libraries: Luminescence Readout (AID 1920060); details: hPXR dual reporter cells, luciferase luminescence, antagonist mode; series mostly up to 40 µM;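 also: HepG2 cells carrying hPXR luciferase reporter stimulated with rifampicin at 2 µM; 0% is about no effect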
How it was run: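 Antagonist mode: rifampicin 2 uM final co-added with compounds to hPXR-LucHepG2 cells for 24 h at 37C. Viability by CellTiter-Fluor, Ex/Em 405/540 nm, 1 h; reporter by ONE-Glo luminescence.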

[23] = AP1 Signaling Pathway (AID 357; active = well fitted curve in either direction with a large enough effect, not every such curve was filed as active; also: % is scaled to controls: 0 for no effect and ±100 for the full control effect); details: ME-180 (cervical carcinoma) AP-1-bla reporter, EGF-induced, beta-lactamase ratio, 5 h; at 7.69 µM (top of the series) unless noted
How it was run: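 AP-1-bla ME-180 cells with beta-lactamase reporter under AP-1 response element, stimulated with EC50 EGF; compounds titrated, 5 hours at 37 degrees Celsius. CCF4 read at 460/530 nm ratio; positive and negative modulators judged by AC50.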

[24] = biological target: Glucocorticoid receptor (Homo sapiens) (UniProt P04150); test: GR-EFC Redistribution (AID 451; calls by dose curve; also: potency is read from the fitted curve at half-maximal effect); details: CHO-K1 GR-EFC translocation, beta-gal luminescence, 2 h
How it was run: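 CHO-K1 cells expressing nuclear EA and GR-ED fragments of b-gal; compounds titrated up to 46 uM final, 2 h at 37 C. GR nuclear translocation read as complemented b-gal luminescence after 1 h RT detection.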

Cytochrome P450 1A2 (Homo sapiens), sequence (P05177 whole entry, looked up): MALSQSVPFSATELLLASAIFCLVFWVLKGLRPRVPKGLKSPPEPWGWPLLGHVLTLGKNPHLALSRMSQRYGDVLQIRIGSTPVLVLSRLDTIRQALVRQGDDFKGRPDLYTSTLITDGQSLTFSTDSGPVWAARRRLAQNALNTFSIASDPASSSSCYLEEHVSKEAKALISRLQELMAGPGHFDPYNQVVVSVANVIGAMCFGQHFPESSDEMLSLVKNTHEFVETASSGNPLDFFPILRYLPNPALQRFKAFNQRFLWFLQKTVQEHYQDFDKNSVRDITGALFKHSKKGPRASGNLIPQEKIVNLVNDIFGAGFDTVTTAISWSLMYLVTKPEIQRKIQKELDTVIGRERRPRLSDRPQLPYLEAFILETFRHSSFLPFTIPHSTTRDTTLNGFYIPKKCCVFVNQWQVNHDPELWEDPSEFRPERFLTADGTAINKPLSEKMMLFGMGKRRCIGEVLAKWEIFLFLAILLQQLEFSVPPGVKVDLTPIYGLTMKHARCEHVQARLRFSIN
Glucocorticoid receptor (Homo sapiens), sequence (P04150 whole entry, looked up, the tested form may be a part): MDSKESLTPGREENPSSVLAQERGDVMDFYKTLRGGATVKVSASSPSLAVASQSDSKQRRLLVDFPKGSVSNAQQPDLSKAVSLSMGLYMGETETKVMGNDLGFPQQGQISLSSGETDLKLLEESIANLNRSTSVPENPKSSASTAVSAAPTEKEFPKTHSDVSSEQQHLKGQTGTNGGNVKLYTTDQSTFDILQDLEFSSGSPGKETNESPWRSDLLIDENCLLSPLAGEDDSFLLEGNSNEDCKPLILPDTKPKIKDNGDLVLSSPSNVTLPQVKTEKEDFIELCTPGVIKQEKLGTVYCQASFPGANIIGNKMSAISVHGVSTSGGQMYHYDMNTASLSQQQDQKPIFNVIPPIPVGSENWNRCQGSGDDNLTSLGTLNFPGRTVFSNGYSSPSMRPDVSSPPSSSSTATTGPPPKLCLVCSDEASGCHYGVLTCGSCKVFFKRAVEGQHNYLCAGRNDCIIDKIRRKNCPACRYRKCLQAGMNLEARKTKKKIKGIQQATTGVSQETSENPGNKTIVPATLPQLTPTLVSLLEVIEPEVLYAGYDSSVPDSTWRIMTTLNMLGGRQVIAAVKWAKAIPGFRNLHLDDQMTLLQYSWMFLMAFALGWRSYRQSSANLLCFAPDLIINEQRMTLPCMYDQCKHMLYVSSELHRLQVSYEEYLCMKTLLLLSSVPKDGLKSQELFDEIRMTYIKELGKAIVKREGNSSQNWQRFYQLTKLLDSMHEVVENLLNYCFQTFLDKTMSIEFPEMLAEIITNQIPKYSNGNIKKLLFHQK
Cytochrome P450 3A4 (Homo sapiens), sequence (P08684 whole entry, looked up, canonical isoform): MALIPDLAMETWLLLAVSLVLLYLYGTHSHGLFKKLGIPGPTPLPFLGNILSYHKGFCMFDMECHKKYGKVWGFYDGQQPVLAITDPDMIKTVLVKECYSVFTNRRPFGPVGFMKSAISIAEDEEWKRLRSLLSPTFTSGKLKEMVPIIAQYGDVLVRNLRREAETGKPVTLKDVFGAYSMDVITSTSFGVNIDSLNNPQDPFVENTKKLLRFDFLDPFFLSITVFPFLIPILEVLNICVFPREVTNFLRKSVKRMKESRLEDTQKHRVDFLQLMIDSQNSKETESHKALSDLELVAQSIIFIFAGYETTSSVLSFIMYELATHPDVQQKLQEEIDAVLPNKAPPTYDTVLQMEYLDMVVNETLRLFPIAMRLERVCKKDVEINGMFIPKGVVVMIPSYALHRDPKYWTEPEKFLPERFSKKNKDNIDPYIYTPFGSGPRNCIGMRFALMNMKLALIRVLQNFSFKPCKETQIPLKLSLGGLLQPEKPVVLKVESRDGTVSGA
Dual specificity protein kinase CLK4 (Homo sapiens), sequence (Q9HAZ1 whole entry, looked up): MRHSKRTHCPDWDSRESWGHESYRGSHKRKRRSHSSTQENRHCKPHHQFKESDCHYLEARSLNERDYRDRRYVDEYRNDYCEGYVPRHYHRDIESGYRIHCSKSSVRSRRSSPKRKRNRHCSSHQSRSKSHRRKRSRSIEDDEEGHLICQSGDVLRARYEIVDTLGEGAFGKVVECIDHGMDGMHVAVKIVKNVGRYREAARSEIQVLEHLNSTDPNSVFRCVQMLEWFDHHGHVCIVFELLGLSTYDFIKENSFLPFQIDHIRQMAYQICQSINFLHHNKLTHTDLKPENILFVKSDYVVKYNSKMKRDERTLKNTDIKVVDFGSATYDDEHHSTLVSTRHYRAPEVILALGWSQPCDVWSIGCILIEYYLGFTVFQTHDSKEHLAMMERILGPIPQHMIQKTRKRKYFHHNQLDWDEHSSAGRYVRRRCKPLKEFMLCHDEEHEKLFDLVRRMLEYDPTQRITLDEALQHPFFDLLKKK
Ubiquitin carboxyl-terminal hydrolase 1 (Homo sapiens), sequence (O94782 whole entry, looked up): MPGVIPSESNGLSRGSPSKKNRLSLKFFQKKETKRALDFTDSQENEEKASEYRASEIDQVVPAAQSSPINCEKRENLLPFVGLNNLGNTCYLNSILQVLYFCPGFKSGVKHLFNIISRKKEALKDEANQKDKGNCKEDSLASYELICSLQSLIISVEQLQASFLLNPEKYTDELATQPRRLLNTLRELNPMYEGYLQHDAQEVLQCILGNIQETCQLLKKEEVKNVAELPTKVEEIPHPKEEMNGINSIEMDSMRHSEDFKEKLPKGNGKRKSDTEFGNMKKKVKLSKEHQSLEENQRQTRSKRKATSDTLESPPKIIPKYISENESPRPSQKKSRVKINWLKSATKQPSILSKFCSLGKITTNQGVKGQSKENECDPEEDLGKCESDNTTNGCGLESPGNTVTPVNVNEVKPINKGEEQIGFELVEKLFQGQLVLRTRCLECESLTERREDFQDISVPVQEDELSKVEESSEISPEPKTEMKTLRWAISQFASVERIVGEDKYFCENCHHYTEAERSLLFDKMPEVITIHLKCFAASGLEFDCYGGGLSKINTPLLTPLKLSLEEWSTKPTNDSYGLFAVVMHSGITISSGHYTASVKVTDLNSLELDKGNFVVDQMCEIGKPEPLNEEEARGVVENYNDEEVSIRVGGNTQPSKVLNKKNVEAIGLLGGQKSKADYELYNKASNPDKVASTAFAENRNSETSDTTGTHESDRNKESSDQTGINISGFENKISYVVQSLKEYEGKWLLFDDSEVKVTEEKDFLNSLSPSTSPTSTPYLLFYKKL
Nuclear receptor subfamily 1 group I member 2 (Homo sapiens), sequence (O75469 whole entry, looked up): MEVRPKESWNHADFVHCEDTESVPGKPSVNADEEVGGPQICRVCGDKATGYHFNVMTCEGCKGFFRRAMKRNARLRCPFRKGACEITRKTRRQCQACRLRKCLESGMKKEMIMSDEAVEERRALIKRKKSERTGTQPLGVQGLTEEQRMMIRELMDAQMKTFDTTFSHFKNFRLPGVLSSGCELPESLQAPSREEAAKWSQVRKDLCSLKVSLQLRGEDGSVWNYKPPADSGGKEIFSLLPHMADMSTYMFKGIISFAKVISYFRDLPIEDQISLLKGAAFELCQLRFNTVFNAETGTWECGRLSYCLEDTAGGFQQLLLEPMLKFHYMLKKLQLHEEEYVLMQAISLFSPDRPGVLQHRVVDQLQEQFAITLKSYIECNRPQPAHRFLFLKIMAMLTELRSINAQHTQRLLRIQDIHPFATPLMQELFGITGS
Cytochrome P450 2C19 (Homo sapiens), sequence (P33261 whole entry, looked up): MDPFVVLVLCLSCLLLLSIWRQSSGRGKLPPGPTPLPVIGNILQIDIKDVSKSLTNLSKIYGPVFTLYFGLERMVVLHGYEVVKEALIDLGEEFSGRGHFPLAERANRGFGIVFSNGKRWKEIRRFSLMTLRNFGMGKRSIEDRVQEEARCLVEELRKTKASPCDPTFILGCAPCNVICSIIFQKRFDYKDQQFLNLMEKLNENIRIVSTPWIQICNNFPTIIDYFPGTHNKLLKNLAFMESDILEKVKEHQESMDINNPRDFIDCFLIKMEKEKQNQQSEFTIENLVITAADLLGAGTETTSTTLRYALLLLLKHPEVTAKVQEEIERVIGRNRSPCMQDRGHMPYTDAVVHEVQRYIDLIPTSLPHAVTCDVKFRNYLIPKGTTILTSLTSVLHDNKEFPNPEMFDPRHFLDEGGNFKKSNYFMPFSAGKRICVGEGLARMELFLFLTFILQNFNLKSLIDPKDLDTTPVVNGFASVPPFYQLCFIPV
3',5'-cyclic-AMP phosphodiesterase 4B (Homo sapiens), sequence (Q07343 whole entry, looked up): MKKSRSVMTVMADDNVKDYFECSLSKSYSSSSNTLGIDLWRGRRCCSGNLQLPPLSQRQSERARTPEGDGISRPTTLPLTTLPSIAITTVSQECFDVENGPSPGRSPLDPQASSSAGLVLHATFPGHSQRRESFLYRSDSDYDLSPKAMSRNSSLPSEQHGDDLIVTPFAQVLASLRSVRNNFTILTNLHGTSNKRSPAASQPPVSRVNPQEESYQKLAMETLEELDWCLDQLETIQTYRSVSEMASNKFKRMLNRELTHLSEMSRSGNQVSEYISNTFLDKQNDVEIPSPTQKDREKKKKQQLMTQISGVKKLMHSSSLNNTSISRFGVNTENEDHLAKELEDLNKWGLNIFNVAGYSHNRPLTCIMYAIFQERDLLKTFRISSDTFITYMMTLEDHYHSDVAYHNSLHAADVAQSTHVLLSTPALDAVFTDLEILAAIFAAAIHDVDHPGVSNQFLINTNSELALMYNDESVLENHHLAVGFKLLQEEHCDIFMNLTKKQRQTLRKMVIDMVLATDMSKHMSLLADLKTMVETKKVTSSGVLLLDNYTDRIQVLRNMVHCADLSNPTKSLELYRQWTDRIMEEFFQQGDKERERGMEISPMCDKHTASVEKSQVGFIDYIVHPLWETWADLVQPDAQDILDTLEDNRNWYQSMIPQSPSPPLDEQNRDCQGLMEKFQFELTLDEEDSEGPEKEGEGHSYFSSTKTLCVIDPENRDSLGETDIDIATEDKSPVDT

CN(C)C(=O)c1ccc(-c2ccc3ncnc(Nc4ccc(F)cc4)c3c2)cc1
active: Potency [2] 20 µM
inactive: Potency [1] > 11.4 µM | activity change, negative = inhibition [3] 24.8% | outcome [4] | Potency [5] > 46 µM | Potency [6] | Potency [7] | outcome [8] | activation [9] 7.84% | Potency [10] | Potency [11]

C=C1CC[C@H]2C[C@@H]1C2(C)C
inactive: outcome [12] | outcome [13] | Potency [14] | Potency [15] | Potency [16] | Potency [17] | outcome [18] | Potency [19] | max response [20] 0.51% | outcome [21] | outcome [22]

c1ccc(Nc2nc(-c3ccoc3)nc3ccccc23)cc1
inactive: activity change, negative = inhibition [23] 0.696% | activity change, negative = inhibition [3] 2.6% | outcome [4] | Potency [5] > 46 µM | Potency [24] > 46 µM | Potency [6] | outcome [8]
active: Potency [2] 0.2 µM | Potency [10] 7.94 µM
